Activity change data for 24 compounds are collected here from PubChem BioAssay AID651725 (National Center for Advancing Translational Sciences (NCATS), 2012).

About 2,000 (0.56%) of roughly 360,000 compounds were called active. Inconclusive results (about 2%) are left out. Many of the other results were omitted from the sample, so actives are more common in it than they were. Values without a mark were called inactive. No stated cut-off is given here; in the data, active means activity change below about -65%; inconclusive means mostly about -30% to -63%; inactive means weaker than that.
On the % scale 0 is the no-effect control and ±100 the full control effect.

Sequence of Homeobox protein SIX1 (Homo sapiens) + Protein phosphatase EYA2 (Homo sapiens) (O00167 whole entry, looked up): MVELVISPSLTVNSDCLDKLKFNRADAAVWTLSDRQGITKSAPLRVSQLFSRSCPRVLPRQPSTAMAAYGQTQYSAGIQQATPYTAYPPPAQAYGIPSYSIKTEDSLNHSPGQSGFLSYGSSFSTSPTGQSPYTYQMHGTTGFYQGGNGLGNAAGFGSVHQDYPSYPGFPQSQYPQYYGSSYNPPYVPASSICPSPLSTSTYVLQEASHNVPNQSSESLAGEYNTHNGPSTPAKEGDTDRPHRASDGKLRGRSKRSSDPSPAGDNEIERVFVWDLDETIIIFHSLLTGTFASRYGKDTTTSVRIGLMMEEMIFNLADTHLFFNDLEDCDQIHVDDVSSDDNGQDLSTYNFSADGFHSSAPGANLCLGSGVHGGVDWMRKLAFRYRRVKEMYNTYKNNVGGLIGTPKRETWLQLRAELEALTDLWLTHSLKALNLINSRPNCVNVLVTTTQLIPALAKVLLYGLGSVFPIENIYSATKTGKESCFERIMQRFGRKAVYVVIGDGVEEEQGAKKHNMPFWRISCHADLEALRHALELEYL
Sequence of Homeobox protein SIX1 (Homo sapiens) + Protein phosphatase EYA2 (Homo sapiens) (Q15475 whole entry, looked up): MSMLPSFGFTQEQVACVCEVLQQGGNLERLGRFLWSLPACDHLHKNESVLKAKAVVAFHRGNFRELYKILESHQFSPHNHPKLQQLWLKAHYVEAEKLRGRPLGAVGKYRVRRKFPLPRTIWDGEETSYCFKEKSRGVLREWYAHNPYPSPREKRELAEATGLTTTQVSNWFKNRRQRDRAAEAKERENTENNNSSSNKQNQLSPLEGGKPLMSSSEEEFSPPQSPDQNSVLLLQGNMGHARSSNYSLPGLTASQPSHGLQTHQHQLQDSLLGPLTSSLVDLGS

The assay has as its target Homeobox protein SIX1 (Homo sapiens) + Protein phosphatase EYA2 (Homo sapiens) (UniProt Q15475+O00167). Put plainly: qHTS Assay for Inhibitors of the Six1/Eya2 Interaction. The following applies: AlphaScreen GST-Six1/His-Eya2 binding, biochemical; active compounds read low. In outline: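 Compounds are tested against tagged Six1 and Eya2 proteins bridged by glutathione donor and nickel acceptor beads; after a one-hour incubation at 37 °C without light, AlphaScreen emission is recorded.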
In general terms: qHTS replaces the single test concentration by a dilution series.
In the case of `Cc1ccc(S(=O)(=O)c2cc3c(=O)n4cccc(C)c4nc3n(CCc3ccccc3)c2=N)cc1C`, the activity change was 0.223%.

As to `CC(C)(C)NC(=O)C(CCc1ccccc1)n1c(=O)c(-c2ccccc2)nc2ccccc21` (centres undefined), the activity change is 7.94%.

As to `COc1ccc(CC(N)c2csc(NC(=O)Cc3ccccc3)n2)cc1` (centres undefined), the activity change is -12.1%.

On to `O=C(OCN1C(=O)c2ccccc2C1=O)/C(=C\c1ccco1)NC(=O)c1ccccc1`, for which the activity change is -1.79%.

Turning to `O=C1NC[C@H](CCCCN2C[C@H](Cc3ccccc3)N(Cc3ccccc3)C(=O)C2=O)N(CCc2ccc(O)cc2)C1=O`, the activity change was -1.72%.

Regarding `COc1ccc(CCn2c(=N)c(C(=O)NCc3ccco3)cc3c(=O)n4cccc(C)c4nc32)cc1`, the activity change is -68.6% (active).

For the compound `Cn1cncc1COC(=O)c1ccc(Cl)cc1`, the activity change was -6.11%.

For the compound `CCC(C)CN1C(=O)CN(S(C)(=O)=O)CC1(C)C(=O)Nc1ccc2c(c1)OCCO2` (centres undefined), the activity change is 16.6%.

As to `O=C(/C=C/[C@H]1O[C@@H](n2cnc3c(NC(=O)c4ccccc4)ncnc32)[C@H](O)[C@@H]1O)NCc1ccccc1`, the activity change is -0.266%.

On to `COc1ccc(C(=O)/C=C/Nc2ccccn2)cc1`, for which the activity change was 3.99%.

In the case of `COc1ccccc1NC(=O)COC(=O)COc1ccccc1F`, the activity change is 6.13%.

Consider `O=C(NCCN1C(=O)C2C3C=CC(C3)C2C1=O)Nc1ccccn1` (centres undefined), for which the activity change was 2.02%.

For the compound `CCOC(=O)c1cc2cc(OC)ccc2n1C1CCN(C)CC1`, the activity change was 1.46%.

As to `Oc1cccc(/C=N/Nc2ccc(Cl)nn2)c1O`, the activity change is -85.5% (active).

`COC(=O)[C@]12CCCCC=C1N(Cc1ccc3c(c1)OCO3)C(=O)[C@H](CC(=O)NCc1cccs1)C2`: the activity change is -7.98%.

In the case of `Cc1c(NC(=O)CSc2cccc3cccnc23)c(=O)n(-c2ccccc2)n1C`, the activity change was -90.9% (active).

As to `Nc1nc2ncccn2c1-c1ccccc1`, the activity change is 3.63%.

With `O=S(=O)(c1ccc(F)cc1)N1CC=C(c2ccccc2)CC1`, the activity change is 11.2%.

For the compound `Cc1ccc(NC(=O)CSc2nnc(CNC(=O)c3ccccc3F)o2)cc1Cl`, the activity change is 8.8%.

With `CCC(C)C(CO)NC(=O)/C=C/[C@H]1O[C@@H](n2cnc3c(NC(=O)c4ccccc4)ncnc32)[C@H](O)[C@@H]1O` (some centres undefined), the activity change is -67.4% (active).

Turning to `COC(=O)c1ccc(Nc2ncnc3sccc23)cc1`, the activity change was -1.71%.

Consider `COC(=O)C1=C(C)NC(=O)/C1=C/c1ccc(CNS(=O)(=O)c2ccc(C)cc2)o1`, for which the activity change was -8.38%.

As to `O=[N+]([O-])c1ccc(N/N=C2/CCCCC2c2ccccn2)c([N+](=O)[O-])c1` (centres undefined), the activity change is -4.9%.

As for `O=c1ccc2c(-c3ccccc3S(=O)(=O)O)c3ccc(O)c(O)c3oc-2c1O`, the activity change is -87.1% (active).
